Measured values published in PubChem BioAssay (NCI).
The panel holds about 83,000 compounds, 20% with a hit somewhere; the sample as a whole holds those more often.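 Single-dose data. Exposure time 48 hours. Values below 10 considered active.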 Activity calls are given as the source filed them.

Columns and labels:
Assay in all cases: NCI-60 one-dose screen, 48 h (100 = growth as untreated, 0 = no growth, -100 = all killed)
Conditions in all cases: 10 µM unless noted
[1] = tested on: SK-MEL-2 melanoma
[2] = tested on: EKVX NSCLC
[3] = tested on: SN12C renal
[4] = tested on: UO-31 renal
[5] = tested on: TK-10 renal
[6] = tested on: ACHN renal
[7] = tested on: CAKI-1 renal
[8] = tested on: A498 renal
[9] = tested on: CCRF-CEM leukemia
[10] = tested on: MOLT-4 leukemia

Measured: growth

Cc1nc2sc(C(=O)Nc3ccccc3)c(N)c2cc1C(=O)/C=C/c1ccccc1
active: [3] -27.1% | [4] -82.6% | [5] -18.1% | [6] 3.7% | [7] -54.1% | [8] 9.65% | [9] 6.14%
inactive: [1] 18.4% | [2] 43.2% | [10] 15.3%

CC1(C)O[C@H]2OC3CCC(=O)CC3(O)[C@H]2O1 (stereo not given in full)
inactive: [1] 102% | [2] 112% | [3] 103% | [4] 79.5% | [5] 97.7% | [6] 110% | [7] 101% | [8] 95.1% | [9] 106% | [10] 112%

c1ccc(CCc2ccccc2-c2cc(-c3ccccc3)on2)cc1
inactive: [1] 86.4% | [2] 86.4% | [3] 85.5% | [4] 75.5% | [5] 110% | [6] 89.2% | [7] 92.2% | [8] 89% | [9] 82.7% | [10] 73.1%

CCCCCCCCn1ccc2cc(NC(=O)Cn3cc(CN4CCCCCC4)nn3)ccc21
active: [1] -66.6% | [4] -87.6% | [6] -36% | [7] -39.9% | [9] 1.06% | [10] -27.5%
inactive: [2] 74.1% | [3] 23% | [5] 71.4% | [8] 88.9%

O=C(Cn1nnc2ccccc21)N/N=C/c1ccccc1F
inactive: [1] 102% | [2] 106% | [3] 83.9% | [4] 87% | [5] 107% | [6] 106% | [7] 97.9% | [8] 85.5% | [9] 103% | [10] 104%

C#CCOc1cccc(-c2ncc3cc(NC(=O)CCl)ccc3n2)c1
active: [2] -1.1% | [3] -42.5% | [6] -87.2% | [7] -27.3% | [9] -16.8% | [10] 0.493%
inactive: [1] 22.7% | [4] 50.9% | [5] 78.9% | [8] 88.1%

CCN1CCN(CC(=O)Nc2nc3ccc(NCc4ccc(Br)cc4)cc3s2)CC1
inactive: [1] 55.4% | [2] 68.2% | [3] 63.8% | [4] 59.5% | [5] 87% | [6] 74.6% | [7] 35.5% | [8] 88.8% | [9] 34.2% | [10] 31.7%

CCCCCCCCn1ccc2cc(NC(=O)Cn3cc(CN4CCC(C)CC4)nn3)ccc21
inactive: [1] 50.3% | [2] 79% | [3] 33.5% | [5] 80.7% | [6] 55.1% | [7] 11.3% | [8] 87.6%
active: [4] -87.7% | [9] -12% | [10] 3.1%

COC(c1ccc2ccccc2c1)C(C)C(F)F (stereo not given)
inactive: [1] 97.8% | [2] 100% | [3] 98.2% | [4] 90.6% | [5] 86.4% | [6] 100% | [7] 95.9% | [8] 99.7% | [9] 62.2% | [10] 99.3%

CCCCCCC(=O)Nc1ncc(Cc2ccc(C)cc2)s1
inactive: [1] 63.4% | [2] 53.4% | [3] 49.4% | [4] 44.8% | [5] 65.8% | [6] 46.3% | [7] 35.2% | [8] 19.5% | [9] 21.3% | [10] 35.2%

COc1ccc(OC)c(-c2cn3nc(-c4c[nH]c5ccc(Br)cc45)sc3n2)c1
inactive: [1] 86.3% | [2] 36.9% | [3] 44.2% | [4] 45% | [5] 62% | [6] 38.8% | [7] 29.7% | [8] 86.1% | [9] 32.8% | [10] 48.8%

C[C@@H]1O[C@@H](O[C@@H]2C[C@H](c3ccc4c(c3O)C(=O)C3=C(C4=O)[C@@]4(O)C(=O)C[C@](C)(O)C[C@@]4(O)C=C3)O[C@H](C)[C@H]2O)C[C@H](O)[C@@H]1O
inactive: [1] 103% | [2] 102% | [3] 94.2% | [4] 78.9% | [5] 101% | [6] 102% | [7] 88.1% | [8] 95% | [9] 93.8% | [10] 91.5%

Fc1ccc(COc2ccc(Nc3ncnc4sc5c(c34)CCCC5)cc2)cc1
inactive: [1] 84.4% | [2] 94.3% | [3] 81.1% | [4] 78.5% | [5] 84% | [6] 95.2% | [7] 99.6% | [8] 86.2% | [9] 97.6% | [10] 87.4%

COc1ccc(C/C(C)=C(\c2ccc(O)cc2)c2ccc(OCCN3CCCC3)cc2)cc1
inactive: [1] 100% | [2] 101% | [3] 100% | [4] 86.1% | [5] 121% | [6] 97.1% | [7] 97% | [8] 91.7% | [9] 92.3% | [10] 85.3%

O=C(CCCCCCN1CC(=O)N2[C@@H](c3ccc(Cl)cc3)c3[nH]c4ccccc4c3C[C@H]2C1=O)NO
inactive: [1] 80.7% | [2] 85.6% | [3] 65.7% | [4] 59.7% | [5] 110% | [6] 78.8% | [7] 60.9% | [8] 67.2% | [9] 18.7% | [10] 32.3%

CCN1C(=O)N(CC)C2C1NN=c1s/c(=C\c3cc4ccccc4[nH]3)c(=O)n12 (stereo not given)
inactive: [1] 23.1% | [2] 54.5% | [3] 11.2% | [4] 18.7% | [5] 59.6% | [6] 11.7% | [10] 11.1%
active: [7] 7.63% | [8] 2.17% | [9] -8.2%

Nc1c(C(=O)Nc2cccc3ncccc23)sc2nc3c(cc12)C(=O)CCC3
active: [8] 4.53%
inactive: [1] 36.3% | [2] 58.6% | [3] 60.8% | [4] 58.3% | [5] 76.8% | [6] 52% | [7] 58.8% | [9] 30.5% | [10] 66.6%

CCN1C(=O)N(CC)C2C1NN=c1s/c(=C3\C(=O)N(CCc4ccccc4)c4ccccc43)c(=O)n12 (stereo not given)
inactive: [1] 54.7% | [2] 43.6% | [3] 17.8% | [4] 45.4% | [5] 64.1% | [6] 25.5% | [7] 27.7% | [10] 10.3%
active: [8] -3.18% | [9] 5.65%

CCC(C)Nc1ccc(NC(C)CC)cc1 (stereo not given)
inactive: [1] 91.6% | [2] 86% | [3] 19.8% | [4] 84.4% | [5] 107% | [6] 85.5% | [7] 96.2% | [8] 97.5% | [9] 79% | [10] 59.1%

CC(C(=O)O)n1c(O)c(C=Nc2cccnc2)sc1=S (stereo not given)
inactive: [1] 114% | [2] 96.4% | [3] 88.7% | [4] 50% | [5] 111% | [6] 102% | [7] 79.7% | [8] 95.4% | [9] 92.7% | [10] 94%

Cc1ccc(-c2nc(C#N)c(S(=O)(=O)NCCO)o2)cc1
inactive: [1] 64.9% | [2] 104% | [3] 81.2% | [4] 62.1% | [5] 65.7% | [6] 67.7% | [7] 71% | [8] 108% | [10] 19.8%
active: [9] -17.5%

CCN(CC)c1ccc(/C=N/NC(=O)c2ccc(Nc3ccnc(C(F)(F)F)c3)cc2)c(O)c1
inactive: [1] 56.8% | [2] 11.2% | [3] 24.4% | [5] 43.5% | [8] 44.3% | [9] 25.5% | [10] 103%
active: [4] 4.15% | [6] 7.21% | [7] 7.86%

COc1cc(Nc2c3ccc(Cl)cc3nc3ccc(OC)cc23)c2ncccc2c1
inactive: [1] 78.6% | [2] 39.2% | [3] 52.5% | [4] 26.9% | [5] 44.7% | [6] 31.2% | [7] 32.2% | [8] 62.4% | [9] 26.9% | [10] 39.3%

Cc1ncc(C(=O)Nc2ccc(CN3CCN(C)CC3)c(C(F)(F)F)c2)cc1C#Cc1cnc(N)c2cnccc12
active: [1] -85.3% | [4] -30.1% | [5] -22.6% | [6] -21.6% | [7] -91.5% | [8] -90.5%
inactive: [2] 21.5% | [3] 11.7% | [9] 10.3% | [10] 13%

CC1(C)C2CC=C(/C=N/NC(=O)C3CCC(=O)N3)C1C2 (stereo not given)
inactive: [1] 102% | [2] 105% | [3] 104% | [4] 94.6% | [5] 97.2% | [6] 102% | [7] 97.4% | [8] 102% | [9] 104% | [10] 103%

O=C(N/N=C/c1ccc(O)cc1O)c1ccc(Nc2ccnc(C(F)(F)F)c2)cc1
inactive: [1] 73.3% | [2] 41.4% | [3] 38.5% | [4] 46.1% | [5] 63.3% | [6] 37.9% | [7] 34.9% | [8] 74.7% | [9] 29.1% | [10] 73.7%
